# RORgamma inh: ROR gamma (mouse) transcription inhibition; P51450; Potency, µM (highest dose often 53.6 µM), for the others: at the top dose activity change, negative = inhibition, hits mostly inhibitors; AID 2551; Drosophila S2 Gal4-RORgamma UAS-luciferase reporter, 20 h; 310,000 tested, 5.4% active; note: nearly all actives have a fitted effect of over 60% in size
# Target sequence (P51450 whole entry, looked up, the tested form may be a part): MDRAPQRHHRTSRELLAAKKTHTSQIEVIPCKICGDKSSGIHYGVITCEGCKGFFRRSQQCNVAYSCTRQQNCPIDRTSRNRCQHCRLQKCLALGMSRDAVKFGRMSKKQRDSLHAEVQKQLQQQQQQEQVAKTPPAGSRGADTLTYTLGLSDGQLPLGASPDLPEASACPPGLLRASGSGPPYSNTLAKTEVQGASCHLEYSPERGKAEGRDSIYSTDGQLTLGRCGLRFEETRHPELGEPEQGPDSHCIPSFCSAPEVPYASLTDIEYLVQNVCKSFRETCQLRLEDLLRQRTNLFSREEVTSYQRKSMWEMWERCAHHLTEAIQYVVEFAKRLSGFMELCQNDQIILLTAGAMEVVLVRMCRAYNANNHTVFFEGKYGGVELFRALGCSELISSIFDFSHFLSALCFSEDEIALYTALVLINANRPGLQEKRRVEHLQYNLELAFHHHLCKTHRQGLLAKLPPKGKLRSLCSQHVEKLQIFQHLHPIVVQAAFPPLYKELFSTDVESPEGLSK
#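 Drosophila S2 cells stably expressing Gal4-DBD/mouse RORγ fusion under metallothionein promoter plus UAS-luciferase; compound 1 h, then 700 uM CuSO4 induction for 20 h at ambient temperature; inhibition read as reduced luminescence.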
# Gal4-VP16 FLuc: inhibits Gal4-VP16 luciferase reporter, ROR gamma counter-screen. Drosophila S2 Gal4-VP16 UAS-luciferase, luminescence, 20 h. Potency, µM (doses to about 53.6 µM), for inactives: at the top dose activity, negative = inhibition, most hits filed as inhibitors. 310,000 tested, 3.5% active;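 note: Gal4-VP16 expression switched on by copper sulfate through the metallothionein promoter; nearly all actives have a fitted effect of over 50% in size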
# KinaseGlo FLuc: Kinase-Glo luciferase inhibition (counter-screen) | Q27757 | Kinase-Glo luciferase, ATP luminescence, 8 min | Potency, µM (top dose mostly 38.3 µM), without a hit: at the highest dose activity change, negative = inhibition, hits mostly inhibitors | 200,000 tested, 0.28% active | AID 1379; note: nearly all actives have a fitted effect of over 60% in size
#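 Recombinant Kinase-Glo luciferase, 10 uM ATP (linear range), luciferin; imidazole pH 7.2 / KCl / MgCl2 / Tween / BSA buffer; 8 min RT; luminescence.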
# Starred values were filed as active, the others as inactive; ? = inconclusive; nt = no result given; [ ] = another dose, or the depositor's remark. Only some compounds are listed: those with a hit (about 6.4% of all), similar ones and a draw of the others. Calls come from the whole dose curve; as a rule, active = well fitted curve in the direction sought with a large enough effect; inconclusive = small, poorly fitted or top-dose-only effect, or another doubt; inactive = no such curve, though single readings can be large; an effect the other way counts as inactive or inconclusive. % is set by controls: 0 for no effect and ±100 for the full control effect; potency is the fitted concentration of half-maximal effect.
SMILES,RORgamma inh,Gal4-VP16 FLuc,KinaseGlo FLuc
Cc1oc2c(Cl)c(Cl)c(O)c(CN(C)C)c2c1C(=O)c1ccc(Cl)cc1,1.9%,2.1%,nt
CC(=O)OC1CCC2(C)C(=CC=C3C2CCC2(C)C3CCC2C(C)/C=C/C(C)C(C)C)C1(C)C (stereo unspecified),7.3%,0.7%,-5.9%
Cc1cc(NC(=O)COC(=O)C(C)Oc2ccc(Cl)cc2Cl)no1 (stereo unspecified),-6.3%,-1.7%,nt
S=C(NCc1ccccn1)Nc1ccc(Cl)cc1Cl,8.91µM*,12.6µM*,-0.6%
CC(=O)Nc1nc2ccccc2n1Cc1ccccc1,2.24µM*,5.62µM*,-3.6%
O=Cc1ccc(O)cc1O,-29.4%,-9.9%,nt
CN(C(=O)Nc1ccc(S(=O)(=O)N(C)C)cc1)C1CCCCC1,18.8%,-21.4%,2.2%
COc1ccc(C(=O)NNC(=O)c2cccc(F)c2)cc1,-21.4%,-5.3%,-1.5%
S=c1nc2ccccc2c2nc(-c3ccccc3Br)[nH]n12,0.447µM*,2.24µM*,nt
Cc1ccccc1OCCn1c(=O)oc2ccccc21,20.7%,14.5%,0.0%
COc1ccc(C(=O)Nc2ccc(C3CC3(Cl)Cl)cc2)cc1 (stereo unspecified),-27.4%,-29.4%,2.8%
Cc1ccccc1C1C(C#N)=C2N=C(N)c3c(sc4c3CCCCC4)N2C2=C1C(=O)CCC2 (stereo unspecified),14.1µM*,?,0.2%
CCOc1ccc(-c2nc(N)ncc2-c2ccccc2)c(O)c1,0.5%,?,-0.3%
CCCn1c(C)nc2c(NCCN3CCOCC3)nc(C)nc21,8.4%,1.4%,-0.1%
c1ccc(C(CN2CCOCC2)c2ccccc2)cc1,-2.6%,5.0%,-2.6%
COc1ccccc1-c1nc2cc(Cl)ccc2c(=O)n1O,?,2.51µM*,nt
Nc1nn(S(=O)(=O)c2ccccc2)cc1-c1ccc([N+](=O)[O-])cc1,?,35.5µM*,0.2%
CCOC(=O)CNC(=S)N(Cc1ccccc1F)C1CCCCC1,11.2µM*,-6.0%,1.5%
CC(=O)c1cccc(NS(=O)(=O)c2ccc(N/C=C\C(=O)c3ccc(C)cc3)cc2)c1,-34.8%,?,-2.2%
Cc1cccc(C2=NN(c3ccccc3)[C@H](CO)[C@H]2c2ccc(F)cc2)c1,24.8%,1.3%,2.0%[39.9 µM]
CC(C)(C)C(=O)Nc1cc2c3c(c1)CCN3C(=O)CC2,?,-5.2%,nt
CCCC1=NN(C(=O)C(=O)Nc2ccc(Br)cc2)C(O)(C(F)(F)F)C1 (stereo unspecified),0.794µM*,5.01µM*,-1.8%
CSc1ncccc1C(=O)OCC(=O)C(C)(C)C,5.8%,4.3%,2.3%
COC(=O)CC1[C@@]2(C)C[C@]34OC5(C)OC6(C7CC(=O)OC(c8ccoc8)[C@]7(C)CCC6(O5)[C@]13C)C(OC(C)=O)[C@]4(OC(C)=O)C2OC(C)=O (stereo partly specified),1.1%,-0.3%,0.8%
CC(=O)Nc1ccc(NC(=O)CSc2nnc(NC(=O)c3ccc(Br)o3)s2)cc1,3.16µM*,11.2µM*,nt
SMILES,RORgamma inh,Gal4-VP16 FLuc,KinaseGlo FLuc
CC(C)(C)c1ccc(NC(=O)c2ccsc2)cc1,-28.0%,7.94µM*,nt
O=C(Nc1ccc(N2CCCCCC2)cc1)c1ccccc1Cl,18.2%,6.5%,-2.9%
CCN(CC)S(=O)(=O)c1ccc(OCC(=O)NC(=O)c2ccccc2OC)c([N+](=O)[O-])c1,-32.5%,15.5%,nt
COc1ccc(C2CC(c3ccccc3)=NN2C(=O)CN2CCN(Cc3ccccc3)CC2)cc1 (stereo unspecified),?,-6.4%,-0.5%
CCOC(=O)N1CCN(C(=S)NC(=O)C2CCCC2)CC1,-34.7%,-7.5%,nt
COc1ccc(NC(=O)c2ccccc2F)cc1Cl,8.6%,?,-9.4%
O=C(Nc1cccc(F)c1)N1CCCC2(CCN(C(=O)c3cnccn3)CC2)C1,-1.1%,4.3%,0.5%
COc1ccc(Br)cc1/C=N/NC(=O)Cn1nnnc1N,-10.6%,4.6%,nt
CC(NC(=O)COC(=O)c1cc([N+](=O)[O-])ccc1N1CCOCC1)c1ccccc1 (stereo unspecified),43.3%,?,nt
COCCNc1nc2nonc2nc1N(C)Cc1cccc2cnccc12,-12.0%,1.1%,-4.1%
COc1ccc(N/C=C/C(=O)c2ccccc2)cc1,7.94µM*,10µM*,nt
O/N=C/c1ccnc(SCc2ccccc2)n1,0.562µM*,3.55µM*,nt
CCC1CCCCN1S(=O)(=O)c1ccc(NC(=O)c2nc(S(C)(=O)=O)ncc2Cl)cc1 (stereo unspecified),3.16µM*,3.98µM*,nt
COc1ccccc1N(CC(=O)NC1CCCCC1)C(=O)CCC(=O)Nc1nccs1,1.4%,8.9%,nt
CCn1cc(C2=NC(c3ccccc3)CO2)c2ccccc21 (stereo unspecified),10µM*,-8.9%,-3.0%
COC(=O)CSc1nc(N)c2c3c(sc2n1)CCCC3,?,5.1%,nt
CC1(c2ccccc2Cl)NC(=O)N(CC(=O)Nc2ccc3c(c2)OCO3)C1=O (stereo unspecified),15.2%,-4.5%,-5.0%
COc1c(/C=N/NC(=O)c2ccncc2)c(CCN(C)C(C)=O)cc2c1OCO2,4.3%,1.0%,nt
Cc1cc(Nc2ccccc2)nc(NCc2ccccc2)n1,2.82µM*,11.2µM*,0.3%
Cc1cccc(NC(=O)N2CCc3ccccc3C2)c1C,?,9.5%,nt
CCC(C(=O)NC1CCCC1)n1nc(C)n2c(cc3occc32)c1=O (stereo unspecified),3.8%,-5.8%,nt
O=C(NCc1ccc2c(c1)OCO2)c1nc(S(=O)(=O)Cc2ccccc2F)ncc1Cl,7.08µM*,3.55µM*,nt
S=c1[nH]nc(C2CCCCC2)n1/N=C/c1cccc(Cl)c1Cl,3.55µM*,5.01µM*,nt
CN(c1ccccc1)S(=O)(=O)c1cccc(C(=O)OCC(=O)NCCCN2CCCC2=O)c1,23.5%,13.9%,-0.4%
COc1cccc(CN2CCNC(=O)C2CC(=O)NC2CCCC2)c1OC (stereo unspecified),-25.6%,1.5%,nt
SMILES,RORgamma inh,Gal4-VP16 FLuc,KinaseGlo FLuc
COc1ccc(C2C(C(C)=O)=C(O)C(=O)N2CCc2c[nH]c3ccccc23)cc1OC (stereo unspecified),-1.1%,-1.1%,3.1%
COc1ccc(NC(=O)CC(NCc2ccccn2)C(=O)O)cc1 (stereo unspecified),-28.8%,-9.4%,2.2%
NNC(=S)Nc1ccc(Cl)cc1,11.2µM*,?,2.6%
Cn1c(=N)n(CC(=O)c2ccc(Br)s2)c2ccccc21,22.7%,2.1%,-6.3%
Cc1ccn2c(Nc3ccc4c(c3)OCO4)c(-c3ccccn3)nc2c1,?,?,-9.8%
Fc1ccc(N=C2NN=C(c3cc(F)ccc3F)CS2)cc1,?,?,-1.2%
CCCCOC(=O)c1cc2c(cn1)[nH]c1ccccc12,15.8µM*,31.6µM*,4.6%
O=C(N/N=C1\CC(c2ccccc2)Oc2ccccc21)c1ccccn1 (stereo unspecified),?,-7.7%,-0.1%
O=C(O)c1ccc(N/N=C/c2cc3c(cc2[N+](=O)[O-])OCO3)cc1,-9.1%,-7.6%,?
CN(C)S(=O)(=O)c1cccc(NC(=O)COC(=O)c2cccn2C)c1,45.5%,-0.4%,5.0%
COC(=O)c1ccccc1NC(=O)c1nc(S(=O)(=O)Cc2ccccc2)ncc1Cl,?,3.16µM*,nt
C/C(=N\Nc1cccc2cccnc12)c1ccccc1O,?,-11.4%,-5.4%
CC(C)N(CCC(=O)c1ccc2ccccc2c1)Cc1ccccc1,2.82µM*,2.51µM*,-1.8%
COc1ccc(C(=O)NC(C)CCc2ccccc2)c(O)c1 (stereo unspecified),?,-3.5%,nt

# Compound activity as filed in PubChem BioAssay.
